# Measured values published in the OligoGym collection.
# Target: OSR1
# Test: pooled miR-30 sensor sort-seq; sequence = guide strand
# Settings: shRNA
# Further: reference of the scale not given here.
row,Sequence,sensor-assay potency score (higher = more potent)
1,ATATCTGTGGTCTCGCAGGTGG,-0.964
2,TTGAGCGCTGGAACGCTGCCTC,-0.183
3,AATATATCTGTGGTCTCGCAGG,-1.37

# Target: OTOL1
# Test: as above
# Settings: shRNA
row,Sequence,sensor-assay potency score (higher = more potent)
1,TTTCTCTGGACTTGAACTGCTT,-0.0808
2,TTGCTATTGTGTTCATACCAGC,-1.39
3,TTCCATTCCACTGTCTCCTTTG,-0.205
4,TTTGGTAATTGGTTCTGCCATT,-0.925
5,TTGAACTGCTTCTTATTCTGGG,0.431
6,TAGAGCAGTTAAACTTCCCAGT,-0.7
7,TTGGTCATTATAGAGAATCTTT,-0.546
8,TTCTCTGGACTTGAACTGCTTC,-0.336
9,TCTTTTGACACCTCAAGCCAGA,-0.531
10,TGAACTGCTTCTTATTCTGGGC,-0.752
11,TAGGAAAAAACATATGTCCCAG,-0.389
12,TTGTCCTTTCACTCCTCCCAAA,-1.46

# Target: OTOP1
# Test: as above
# Settings: shRNA
row,Sequence,sensor-assay potency score (higher = more potent)
1,AAGCACAGCAGGTCGCTCTTGC,0.0599
2,TGATACTCTATGTTGAAGGGGT,0.574
3,TTGCAGACTGTGACCACCCGAA,0.116
4,TTGAACTGCATCTTCTGGTGCT,0.911
5,TTCCTCAGGACTTTTCTCTTGG,0.566
6,AAAACTGTTGTTATGTTCCCAA,-0.801
7,TAGAACATGATGAGTGCCGACT,-0.938
8,TCGTCTATCCTGTAAATCCGGA,-0.834
9,TTGAGTTGGTGCTTTGACTCAT,0.454
10,AAACAATGTGATACTACCGCGC,-0.348
11,TTGCAGAGGAACAAGAAGGCTG,-0.195
12,TTGGTGCTTTGACTCATTGAGG,-1.32

# Target: OTOP2
# Test: as above
# Settings: shRNA
row,Sequence,sensor-assay potency score (higher = more potent)
1,TTGCCAGCAGCATCATCGCAGT,-1.22
2,TCCACCTCCACTGTGTTGCTGA,-0.748
3,ATCCACAGAATGACATTGCAGA,-0.488
4,TAGAAGAGGATCCAGAGCGTTG,-1.26
5,TCGATGATAAACATGTTCTGGA,0.252
6,AAGCAGACAATGTTGAAGCTGT,0.428
7,TTGAACCTCGTAGATGATGAAG,-1.6
8,TAGATGACCAGGGCCTGCCTGG,-1.42
9,TTCCACATGACATACAGCATGG,-1.01
10,TTGGTGGTGAGTGTGAACATGA,-0.459
11,TAGAAATCCACCTCCACTGTGT,0.657
12,TTGGTGCACAGATTCATCCACC,-1.03
